Source: PubChem (National Center for Advancing Translational Sciences (NCATS))
Hits are enriched below; roughly 9% of the tested compounds scored in any of these assays.
G9a block: inhibitors of human histone lysine methyltransferase G9a; G9a H3K9 monomethylation, AlphaScreen, 2 h; Q96KQ7; 350,000 compounds, 8.8% hits; Potency, µM (doses to about 102 µM), for inactives: top-dose activity, negative = inhibition, most hits filed as inhibitors; AID 504332; note: % is set by controls: 0 for no effect and ±100 for the full control effect; nearly all actives have a fitted effect of over 75% in size
Target sequence (Q96KQ7 913-1193 limits assumed): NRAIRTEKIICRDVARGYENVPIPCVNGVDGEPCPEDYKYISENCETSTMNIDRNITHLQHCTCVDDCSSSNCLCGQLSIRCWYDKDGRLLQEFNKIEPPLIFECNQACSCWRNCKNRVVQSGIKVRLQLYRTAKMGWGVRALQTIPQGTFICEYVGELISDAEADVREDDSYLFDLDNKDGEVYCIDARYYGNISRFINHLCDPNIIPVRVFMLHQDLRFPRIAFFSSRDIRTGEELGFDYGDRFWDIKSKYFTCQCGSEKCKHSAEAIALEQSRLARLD
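Using a bead-based AlphaScreen, monomethylated H3K9 product from 2 h room-temperature reactions (G9a 20 nM, peptide 500 nM, SAM 20 uM) was detected with 0.5 ug/mL rabbit anti-H3K9me1 antibody.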
BAZ2B inh: BAZ2B (human) inhibition; Potency, µM (doses to about 114 µM), for inactives: at the top dose activity change, negative = inhibition, most hits filed as inhibitors; 360,000 compounds, 4.4% hits; Q9UIF8; AID 504333; AlphaScreen BAZ2B-H3K14Ac peptide displacement; note: % is set by controls: 0 for no effect and ±100 for the full control effect; nearly all actives have a fitted effect of over 60% in size
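Inhibition is scored as reduced AlphaScreen emission. The BAZ2B/b-H3(5-23)K14Ac complex (50 nM each) in PBS pH 7.4, 0.01% Tween-20 meets compound (up to 110 uM) for 30 min at RT before bead addition.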
JMJD2A Tudor: blocks the human JMJD2A Tudor domain; O75164; AlphaScreen JMJD2A-Tudor / H3K4me3 peptide binding; Potency, µM (series often up to 114 µM), inactives show at the top dose activity change, negative = inhibition, usual class: inhibitors; 390,000 compounds, 4.4% hits; note: % is set by controls: 0 for no effect and ±100 for the full control effect; nearly all actives have a fitted effect of over 50% in size
ALOX12 inh: ALOX12 (human) lipoxygenase inhibition | P18054 | purified 12hLO, xylenol orange hydroperoxide absorbance | Potency, µM (series often up to 108 µM), for inactives: at the highest dose activity change, negative = inhibition, usual class: inhibitors | 580,000 compounds, 1.1% hits | AID 1671190; note: % is set by controls: 0 for no effect and ±100 for the full control effect
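Purified human 12hLO at 150 nM in 25 mM Hepes, 0.01% Triton X-100, pH 7.0, preincubated 15 min at room temperature with compound. Reaction started with 40 uM arachidonic acid, 30 min at room temperature. Hydroperoxide measured by Fe-xylenol orange, 573/405 nm absorbance ratio.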
HP1b binding inh: HP1-beta chromodomain-methylated histone interaction inhibition | AlphaScreen HP1-beta / biotin-H3K9me3 peptide binding | 390,000 compounds, 0.56% hits | Potency, µM (series often up to 114 µM), without a hit: at the top dose activity change, negative = inhibition, actives largely listed as inhibitors; note: nearly all actives have a fitted effect of over 70% in size
Target sequence (P83916 whole entry, looked up): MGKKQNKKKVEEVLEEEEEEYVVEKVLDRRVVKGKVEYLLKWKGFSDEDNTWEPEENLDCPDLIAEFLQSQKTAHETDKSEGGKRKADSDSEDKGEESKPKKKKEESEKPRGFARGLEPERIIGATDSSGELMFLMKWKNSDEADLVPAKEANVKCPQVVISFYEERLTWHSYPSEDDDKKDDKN
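HP1-beta protein (50 nM final) preincubated 30 min at room temperature with biotinylated H3(1-18)K9me3 peptide (50 nM) in PBS pH 7.4, 0.01% Tween-20, then compound added for 30 min. AlphaScreen streptavidin donor/nickel chelate acceptor beads (10 ug/mL final), 30 min dark, luminescence read.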
PLK1 PBD inh: inhibitors of human PLK1 polo-box domain binding; P53350; Plk1 PBD binding of FITC phosphopeptide, fluorescence polarization; Potency, µM, for the others: max response, negative = inhibition, usual class: inhibitors; 360,000 compounds, 2.8% hits; AID 720504; note: series mostly up to about 57 µM; % is set by controls: 0 for no effect and ±100 for the full control effect; nearly all actives have a fitted effect of over 65% in size
Numbers without * were called inactive; i = inactive; ? = inconclusive; . = no result given; [ ] = remark or other dose. Calls come from the whole dose curve; as a rule, active = well fitted curve in the direction sought with a large enough effect; inconclusive = small, poorly fitted or top-dose-only effect, or another doubt; inactive = no such curve, though single readings can be large; an effect the other way counts as inactive or inconclusive. Potency is the fitted concentration of half-maximal effect.

SMILES	G9a block	BAZ2B inh	JMJD2A Tudor	ALOX12 inh	HP1b binding inh	PLK1 PBD inh
O=C(COc1ccccc1)Nc1sc2c(c1C(=O)NCc1cccnc1)CCCC2	-5%[59 µM]	2%	-24%	?	17%	-6%
CSc1ccc(C2NC(=O)c3c(sc4c3CCN(C)C4)N2)cc1 (stereo not given)	40µM*	-34%	?	96%	1%	-6%
Cc1ccc(NC(=O)Nc2nnc(-c3ccncc3)s2)cc1C	-5%	-16%	-24%	-10%	46%	-3%
Cc1noc(C)c1S(=O)(=O)Nc1ccc2c(c1)C(=O)N([C@H](C)CO)C[C@H](C)[C@@H](CN(C)Cc1ccc(C(=O)O)cc1)O2	.	.	-6%	-8%	39%	-10%
COc1ccc2nc(N3CCCCC3)c(C#N)cc2c1	i	i	435%	1%	i	-27%
C=Cc1ccc(Cn2c(C)c(C(=O)NCc3cccc([N+](=O)[O-])c3)sc2=O)cc1	.	.	.	-18%	.	-5%
O=C(Cc1ccccc1Cl)NCCCn1ccnc1	12%[59 µM]	-6%	-17%	11%	11%	-7%
Cc1ccc(NC(=O)c2ccc(NCCCN3CCC(C)CC3)c([N+](=O)[O-])c2)c(C)c1	-3%	-20%	-3%	0%	65%	-3%
O=C(CSc1nnnn1-c1ccccc1)c1cc2ccccc2oc1=O	?	1%	-7%	85%	19%	-15%
CCCN(CC(=O)Nc1c(C)cccc1CC)C(=O)SCC	15%[59 µM]	4%	8%	-23%	10%	0%
COc1cc(C2(c3ccc(O)c(OC)c3)C(=O)Nc3c(C)cc(Br)cc32)ccc1O	.	.	?	25µM*	-19%	-4%
Cc1c(NC(=O)CN2CCN(C(c3ccccc3)c3ccccc3)CC2)c(=O)n(-c2ccccc2)n1C	-10%[12.7 µM]	-26%	7%	2%	10%	4%
Cn1cc(-c2nnnn2-c2ccc(Cl)cc2)c(C(F)(F)F)n1	-33%[12.7 µM]	-3%	-27%	3%	17%	5%
NC(=O)c1cc(-c2ccccc2)nc(N2CCOCC2)n1	21%[59 µM]	-2%	11%	11%	32%	-1%
CN(Cc1ccccc1)C1=CC(=[N+]2CCCC2)CC(C)(C)C1	?	3%	8.9µM*	?	?	?
Cc1ccc(C(=O)N/N=C/c2c(O)ccc3ccccc23)cn1	?	0%	?	0%	41%	40%
C=CCOc1ccc(/C=C2\SC(=S)N(C(C(=O)O)c3ccccc3)C2=O)cc1 (stereo not given)	?	?	?	?	-21%	30µM*
CN(C)C/C(Cl)=C(\Cl)c1ccccc1	14µM*	3%	-34%	?	39%	?
CN(C)S(=O)(=O)c1cc(NC(=O)CN2CCN(c3ccc(O)cc3)CC2)ccc1Cl	4µM*	?	-14%	?	5%	-14%
C=C1c2c(Cl)ccc(O)c2C(O)=C2C(=O)[C@@]3(O)C(O)=C(C(N)=O)C(=O)[C@@H](N(C)C)[C@@H]3[C@@H](O)[C@H]12	11µM*	.	.	.	.	.
COc1ccc(/C=N/NC(=O)c2nn(-c3ccccc3)c(=O)c3c(N)scc23)cc1	0.35µM*	40µM*	5.6µM*	?	?	-20%
O=C1Nc2ccccc2C1=Nc1ccc(S(=O)(=O)Nc2nccs2)cc1	?	-18%	56µM*	?	-30%	27µM*
CCCNC(=O)c1nnsc1S(=O)c1ccc(Cl)cc1 (stereo not given)	25µM*	-2%	-18%	-23%	-15%	0.75µM*
Cc1oc(-c2ccc(F)cc2)cc1-c1nn2c(-c3ccoc3C)nnc2s1	?	35µM*	89µM*	-35%	?	?
Cc1ccc(NC(=S)Nc2ccc3[nH]c(=O)[nH]c3c2)cc1	50µM*	-21%	-7%[11.4 µM]	-1%	-15%	19µM*
SMILES	G9a block	BAZ2B inh	JMJD2A Tudor	ALOX12 inh	HP1b binding inh	PLK1 PBD inh
CCOc1ccc(N2Nc3n[nH]c(N)c3N2)cc1	8.9µM*	?	?	0%	-15%	-6%
CCC(OC(=O)c1cccs1)C(=O)NCc1ccco1 (stereo not given)	-5%[12.7 µM]	5%	-11%	9%	29%	-10%
O=C(c1ccccc1)C1CCN(C(=O)/C=C/c2cccc(F)c2)CC1	.	.	.	-16%	.	.
O=C(O)CC(NC(=O)c1cccc([N+](=O)[O-])c1)c1ccc2c(c1)OCO2 (stereo not given)	?	9%	-7%	-27%	42%	1%
CCc1cccc(-n2c(C)nc3c(cnn3-c3ccc(Cl)cc3)c2=O)c1	-5%[59 µM]	.	-14%	0%	21%	.
CCC(C(=O)Nc1nccs1)(C(F)(F)F)C(F)(F)F	?	56µM*	-10%	28%	24%	-6%
Cc1onc(-c2ccccc2Cl)c1C(=O)Nc1ccc(Cl)cn1	.	9%	-8%	3%	38%	-3%
NS(=O)(=O)c1ccc(N2N=C(c3ccccc3)CC2c2ccccc2Br)cc1 (stereo not given)	.	.	6%	-10%	80%	-1%
C=CCn1c(Cc2nc3ccccc3[nH]2)n[nH]c1=S	2µM*	?	8.9µM*	-30%	6%	-15%
COc1ccc(CCN2CN(S(=O)(=O)c3ccccc3)c3nc4ccccc4nc32)cc1	?	-21%	-21%	-3%	20%	-6%
CCn1c(=O)c2c(cnn2C)c2ccccc21	?	1%	7%	?	29%	0%
COc1cc2c(cc1OC)CN(C(=O)c1ccc([N+](=O)[O-])o1)CC2	56µM*	-31%	-27%	0%	-4%	-14%
O=C(O)c1cccnc1SC1CC(=O)N(c2cccc3ccccc23)C1=O (stereo not given)	?	-18%	.	.	.	.
COc1cccc(C(C)NC(=O)Cc2cccs2)c1 (stereo not given)	-5%	-3%	?	11%	-5%	21µM*
O=C(CNC(=O)c1cccc(-n2cnnn2)c1)Nc1ccc(F)c(F)c1	?	12%	89µM*	-1%	1%	-2%
COc1ccc(N2C(=O)/C(=C/c3ccc([N+](=O)[O-])cc3)C=C2c2ccccc2)cc1	.	2.2µM*	2.8µM*	-28%	3.2µM*	-10%
COc1ccc(OC)c(CC(=O)Nc2ccc3c(c2)CCC3)c1	26%	-6%	-22%	-18%	-7%	-13%
O=C(Nc1cc(F)ccc1F)c1cccc(-n2cnnn2)c1	?	-2%	-20%	0%	13%	-12%
O=C(CCCCCC(=O)N(CCO)CCO)N(CCO)CCO	40µM*	-2%	-12%[11.4 µM]	25%	32%	-11%
C/C=C(\C)CN1CCN(c2ccc(C)cc2)CC1	10µM*	25µM*	7.1µM*	?	-64%	-1%
